Results published in the supplement of paper PMC10849652.
Of roughly 7,900 targets only a part is listed; those with a hit were picked by preference. About 0.6% of all pairs of compound and target were hits. Values without a mark were called inactive.

Assays:
Test in all cases: log2 fold change, soluble protein after heating vs DMSO (PISA); higher = thermal stabilisation; K562 cells, 10 uM, 30 min; active = over 0.2 and 3.5 SD of the protein, either way, in both replicates (recomputed)
[1] = compound: CN1CCN(CCOc2cc(OC3CCOCC3)c3c(Nc4c(Cl)ccc5c4OCO5)ncnc3c2)CC1 [saracatinib]
How it was run: (§1)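 Thermal stability values are relative to control samples and come from duplicates. They are expressed as log2 fold changes. For measurement, K562 cells (2×10^6 cells/mL) received 10 μM compound for 30 min, and aliquots were heated for 3 min over 48°C-58°C, pooled, and extracted at 4°C in PBS with 0.5% NP-40. Soluble protein, the supernatant after 21,000xg for 90 min, was quantified by TMTpro 16plex LC-MS/MS with equalised channel sums.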

[2] = compound: CN1CCN(c2nc(C3=C(c4c[nH]c5ccccc45)C(=O)NC3=O)c3ccccc3n2)CC1 [sotrastaurin]
How it was run: as §1

[3] = compound: CN1CC[C@H](c2c(O)cc(O)c3c(=O)cc(-c4ccccc4Cl)oc23)[C@H](O)C1 [alvocidib]
How it was run: as §1

[4] = compound: CN1CCc2c(c3ccccc3n2Cc2ccc(C(=O)NO)cc2)C1 [Tubastatin A]
How it was run: as §1

[5] = compound: CNC(=O)C1=CC=CC=C1NC2=NC(=NC=C2Cl)NC3=C(C=C(C=C3)N4CCOCC4)OC
How it was run: as §1

[6] = compound: CNC(=O)c1ccc(Nc2ncc(C(F)(F)F)c(NCc3nccnc3N(C)S(C)(=O)=O)n2)cc1 [defactinib]
How it was run: as §1

[7] = compound: CNCc1ccc(-c2[nH]c3cc(F)cc4c3c2CCNC4=O)cc1 [rucaparib]
How it was run: as §1

[8] = compound: CNc1nc(-c2ccc3c(N)n[nH]c3c2)cc(N2C[C@@H](C(=O)NC3CCCCC3)CC[C@H]2C)n1
How it was run: as §1

[9] = compound: COC(=O)N[C@@H](C)CNc1nccc(-c2cn(C(C)C)nc2-c2cc(Cl)cc(NS(C)(=O)=O)c2F)n1 [encorafenib]
How it was run: as §1

[10] = compound: COC(=O)[C@H](CCSC)NC(=O)C1=C(C=C(C=C1)NC[C@H](CS)N)C2=CC=CC=C2
How it was run: as §1

[11] = compound: COC1=CC=C(C=C1)CN2C=CC3=C2C=C(C=C3)C(=O)NO
How it was run: as §1

[12] = compound: CON(C)C(=O)N1N=C(c2cc(F)ccc2F)S[C@@]1(CCCN)c1ccccc1 [filanesib]
How it was run: as §1

[13] = compound: CO[C@H]1C[C@@H]2CC[C@@H](C)[C@@](O)(O2)C(=O)C(=O)N2CCCC[C@H]2C(=O)O[C@H]([C@H](C)C[C@@H]2CC[C@H](n3cnnn3)[C@H](OC)C2)CC(=O)[C@H](C)/C=C(\C)[C@@H](O)[C@@H](OC)C(=O)[C@H](C)C[C@H](C)/C=C/C=C/C=C/1C [zotarolimus]
How it was run: as §1

[14] = compound: COc1cc(C(=O)O)ccc1NC(=O)[C@@H]1N[C@@H](CC(C)(C)C)[C@](C#N)(c2ccc(Cl)cc2F)[C@H]1c1cccc(Cl)c1F [idasanutlin]
How it was run: as §1

[15] = compound: COc1cc(Nc2ncc3c(n2)-c2ccc(Cl)cc2C(c2c(F)cccc2OC)=NC3)ccc1C(=O)O [alisertib]
How it was run: as §1

[16] = compound: COc1cc2nc(-c3cc(F)ccc3O)nc(N[C@@H]3CNC[C@H]3C(C)(C)O)c2cc1OC
How it was run: as §1

[17] = compound: COc1cc2ncnc(Nc3ccc(F)c(Cl)c3)c2cc1OCCCN1CCOCC1 [gefitinib]
How it was run: as §1

[18] = compound: COc1cccc2cc(-c3nc([C@H]4CC[C@H](C(=O)O)CC4)n4ncnc(N)c34)[nH]c12
How it was run: as §1

[19] = compound: CS(=O)(=O)CCNCc1ccc(-c2ccc3ncnc(Nc4ccc(OCc5cccc(F)c5)c(Cl)c4)c3c2)o1 [lapatinib]
How it was run: as §1

[20] = compound: CS(=O)(=O)N1CCN(Cc2cc3nc(-c4cccc5[nH]ncc45)nc(N4CCOCC4)c3s2)CC1 [pictilisib]
How it was run: as §1

Sequence of UniProt Q15582 (Q15582 whole entry, looked up): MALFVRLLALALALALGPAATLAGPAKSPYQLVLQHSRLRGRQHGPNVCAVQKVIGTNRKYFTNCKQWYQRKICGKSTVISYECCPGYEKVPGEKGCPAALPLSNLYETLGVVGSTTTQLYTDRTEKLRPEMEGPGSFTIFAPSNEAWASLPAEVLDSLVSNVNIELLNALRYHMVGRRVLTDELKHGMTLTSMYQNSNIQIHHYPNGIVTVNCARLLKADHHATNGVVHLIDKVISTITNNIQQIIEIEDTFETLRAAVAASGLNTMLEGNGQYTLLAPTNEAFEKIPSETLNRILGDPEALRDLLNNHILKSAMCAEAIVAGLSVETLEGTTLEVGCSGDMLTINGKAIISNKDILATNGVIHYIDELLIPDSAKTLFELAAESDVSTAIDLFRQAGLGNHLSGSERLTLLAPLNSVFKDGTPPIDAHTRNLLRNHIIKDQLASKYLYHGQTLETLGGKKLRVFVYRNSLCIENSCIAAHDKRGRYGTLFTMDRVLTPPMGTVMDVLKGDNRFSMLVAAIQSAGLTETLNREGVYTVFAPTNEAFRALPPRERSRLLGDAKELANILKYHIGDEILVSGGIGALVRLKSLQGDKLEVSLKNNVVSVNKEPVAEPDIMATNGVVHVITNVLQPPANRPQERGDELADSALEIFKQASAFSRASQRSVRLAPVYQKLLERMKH
Sequence of UniProt Q9UQ35 (Q9UQ35 whole entry, looked up): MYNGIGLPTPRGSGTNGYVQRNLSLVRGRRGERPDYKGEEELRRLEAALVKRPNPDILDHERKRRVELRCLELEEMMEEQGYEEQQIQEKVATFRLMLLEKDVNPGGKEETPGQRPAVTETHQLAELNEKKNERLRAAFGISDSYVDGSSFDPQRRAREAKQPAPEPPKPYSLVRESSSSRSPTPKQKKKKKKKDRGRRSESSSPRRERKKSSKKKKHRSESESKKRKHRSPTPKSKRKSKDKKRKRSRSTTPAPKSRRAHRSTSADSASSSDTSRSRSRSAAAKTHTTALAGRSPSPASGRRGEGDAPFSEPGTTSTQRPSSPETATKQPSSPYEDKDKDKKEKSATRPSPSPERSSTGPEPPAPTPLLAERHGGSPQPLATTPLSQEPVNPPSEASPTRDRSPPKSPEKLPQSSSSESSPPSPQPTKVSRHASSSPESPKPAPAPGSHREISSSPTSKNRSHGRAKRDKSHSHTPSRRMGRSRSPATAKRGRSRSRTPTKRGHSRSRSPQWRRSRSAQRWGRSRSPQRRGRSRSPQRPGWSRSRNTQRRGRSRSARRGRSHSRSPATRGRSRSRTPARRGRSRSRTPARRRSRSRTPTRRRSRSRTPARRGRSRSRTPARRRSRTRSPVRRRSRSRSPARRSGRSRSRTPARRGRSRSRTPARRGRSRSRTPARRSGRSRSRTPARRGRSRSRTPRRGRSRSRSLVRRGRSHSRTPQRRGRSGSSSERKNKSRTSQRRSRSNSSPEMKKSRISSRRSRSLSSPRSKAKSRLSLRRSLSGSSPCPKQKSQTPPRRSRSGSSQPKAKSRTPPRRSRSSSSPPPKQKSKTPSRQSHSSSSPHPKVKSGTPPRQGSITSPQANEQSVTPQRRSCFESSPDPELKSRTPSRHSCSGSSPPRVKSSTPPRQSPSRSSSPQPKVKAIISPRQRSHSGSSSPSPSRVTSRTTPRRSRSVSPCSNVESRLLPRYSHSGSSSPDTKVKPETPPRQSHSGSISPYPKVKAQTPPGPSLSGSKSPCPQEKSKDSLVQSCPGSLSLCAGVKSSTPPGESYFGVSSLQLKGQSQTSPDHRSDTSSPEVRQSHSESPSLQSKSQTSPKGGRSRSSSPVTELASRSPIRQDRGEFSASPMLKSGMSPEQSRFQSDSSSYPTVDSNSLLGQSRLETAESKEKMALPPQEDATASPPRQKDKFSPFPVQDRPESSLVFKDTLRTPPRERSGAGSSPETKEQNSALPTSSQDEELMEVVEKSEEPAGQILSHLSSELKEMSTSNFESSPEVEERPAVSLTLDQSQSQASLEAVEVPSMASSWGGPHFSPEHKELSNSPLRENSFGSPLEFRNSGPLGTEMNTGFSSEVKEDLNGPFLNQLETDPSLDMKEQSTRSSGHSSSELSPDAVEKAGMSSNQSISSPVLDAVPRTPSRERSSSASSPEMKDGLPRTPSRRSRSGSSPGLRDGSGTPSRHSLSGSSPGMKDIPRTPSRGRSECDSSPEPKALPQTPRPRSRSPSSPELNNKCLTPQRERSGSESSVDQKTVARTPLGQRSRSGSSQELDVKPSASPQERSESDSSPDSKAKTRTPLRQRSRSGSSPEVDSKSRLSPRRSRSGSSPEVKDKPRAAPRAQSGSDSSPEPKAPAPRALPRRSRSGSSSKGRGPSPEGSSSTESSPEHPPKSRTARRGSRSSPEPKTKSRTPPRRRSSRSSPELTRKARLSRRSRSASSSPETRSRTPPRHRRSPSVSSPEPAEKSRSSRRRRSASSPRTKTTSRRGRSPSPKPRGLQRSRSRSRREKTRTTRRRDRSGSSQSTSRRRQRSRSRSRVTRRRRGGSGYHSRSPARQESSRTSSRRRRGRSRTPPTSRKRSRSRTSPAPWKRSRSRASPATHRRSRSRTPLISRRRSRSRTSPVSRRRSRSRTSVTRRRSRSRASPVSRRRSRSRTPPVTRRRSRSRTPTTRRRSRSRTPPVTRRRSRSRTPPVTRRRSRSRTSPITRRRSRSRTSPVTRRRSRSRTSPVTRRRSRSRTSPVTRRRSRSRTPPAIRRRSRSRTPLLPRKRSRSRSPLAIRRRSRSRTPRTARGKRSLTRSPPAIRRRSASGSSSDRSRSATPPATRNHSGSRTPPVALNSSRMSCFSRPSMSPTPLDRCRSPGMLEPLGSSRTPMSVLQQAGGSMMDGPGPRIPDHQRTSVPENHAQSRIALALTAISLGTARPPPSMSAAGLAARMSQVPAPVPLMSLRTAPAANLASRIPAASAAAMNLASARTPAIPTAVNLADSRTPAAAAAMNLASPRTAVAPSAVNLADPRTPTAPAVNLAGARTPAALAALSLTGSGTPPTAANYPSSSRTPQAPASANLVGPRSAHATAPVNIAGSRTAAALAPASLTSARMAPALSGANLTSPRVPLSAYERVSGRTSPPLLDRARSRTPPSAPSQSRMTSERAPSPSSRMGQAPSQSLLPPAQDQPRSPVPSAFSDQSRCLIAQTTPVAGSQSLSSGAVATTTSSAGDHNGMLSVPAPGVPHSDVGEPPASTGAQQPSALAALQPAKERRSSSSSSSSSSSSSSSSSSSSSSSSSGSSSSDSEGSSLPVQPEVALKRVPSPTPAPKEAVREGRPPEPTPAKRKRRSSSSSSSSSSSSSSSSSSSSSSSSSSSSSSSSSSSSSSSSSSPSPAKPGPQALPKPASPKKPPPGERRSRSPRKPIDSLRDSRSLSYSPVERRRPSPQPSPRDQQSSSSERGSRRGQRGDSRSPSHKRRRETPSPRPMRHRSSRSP
Sequence of UniProt Q96DW6 (Q96DW6 whole entry, looked up): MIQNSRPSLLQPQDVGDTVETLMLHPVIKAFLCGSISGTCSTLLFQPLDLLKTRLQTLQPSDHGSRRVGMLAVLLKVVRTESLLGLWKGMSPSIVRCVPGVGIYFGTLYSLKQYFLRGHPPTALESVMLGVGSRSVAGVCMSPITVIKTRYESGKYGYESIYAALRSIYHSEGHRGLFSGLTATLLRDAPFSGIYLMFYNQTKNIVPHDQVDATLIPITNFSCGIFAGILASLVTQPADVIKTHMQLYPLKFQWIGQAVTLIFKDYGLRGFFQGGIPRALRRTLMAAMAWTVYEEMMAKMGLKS
Sequence of UniProt Q9NUY8 (Q9NUY8 whole entry, looked up): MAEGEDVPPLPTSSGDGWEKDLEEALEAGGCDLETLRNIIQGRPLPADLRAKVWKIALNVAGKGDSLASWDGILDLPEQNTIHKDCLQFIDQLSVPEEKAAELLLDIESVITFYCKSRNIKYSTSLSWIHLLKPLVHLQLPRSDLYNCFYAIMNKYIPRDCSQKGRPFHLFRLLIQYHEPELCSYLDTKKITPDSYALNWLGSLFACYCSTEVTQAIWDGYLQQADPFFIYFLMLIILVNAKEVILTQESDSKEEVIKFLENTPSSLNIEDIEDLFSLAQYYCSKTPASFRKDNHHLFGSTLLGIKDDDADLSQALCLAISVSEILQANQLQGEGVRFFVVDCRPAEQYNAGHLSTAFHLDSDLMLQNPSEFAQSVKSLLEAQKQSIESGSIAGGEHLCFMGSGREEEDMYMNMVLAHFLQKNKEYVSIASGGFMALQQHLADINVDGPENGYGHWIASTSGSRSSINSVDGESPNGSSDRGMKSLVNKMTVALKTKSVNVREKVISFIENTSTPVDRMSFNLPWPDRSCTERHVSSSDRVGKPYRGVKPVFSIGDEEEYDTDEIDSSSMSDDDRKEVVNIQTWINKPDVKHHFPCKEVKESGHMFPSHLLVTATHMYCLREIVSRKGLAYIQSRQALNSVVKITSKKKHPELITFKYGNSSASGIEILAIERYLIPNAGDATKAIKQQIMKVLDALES
Sequence of UniProt Q16629 (Q16629 whole entry, looked up): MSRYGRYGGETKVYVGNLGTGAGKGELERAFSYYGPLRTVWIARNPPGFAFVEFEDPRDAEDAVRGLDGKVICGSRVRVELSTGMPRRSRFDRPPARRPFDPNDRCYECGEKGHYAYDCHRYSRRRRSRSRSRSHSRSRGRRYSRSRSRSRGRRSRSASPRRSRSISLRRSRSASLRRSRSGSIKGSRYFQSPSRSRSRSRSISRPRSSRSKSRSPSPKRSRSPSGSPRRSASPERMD
Sequence of UniProt O75494 (O75494 whole entry, looked up): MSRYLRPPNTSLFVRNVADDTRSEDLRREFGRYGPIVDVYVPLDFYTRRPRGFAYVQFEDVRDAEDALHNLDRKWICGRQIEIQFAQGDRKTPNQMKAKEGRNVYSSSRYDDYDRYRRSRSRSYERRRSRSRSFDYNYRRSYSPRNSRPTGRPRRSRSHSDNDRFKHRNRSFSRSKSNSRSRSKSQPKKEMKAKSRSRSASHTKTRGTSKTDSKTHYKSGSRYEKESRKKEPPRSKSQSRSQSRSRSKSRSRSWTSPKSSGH
Sequence of UniProt Q9Y5L4 (Q9Y5L4 whole entry, looked up): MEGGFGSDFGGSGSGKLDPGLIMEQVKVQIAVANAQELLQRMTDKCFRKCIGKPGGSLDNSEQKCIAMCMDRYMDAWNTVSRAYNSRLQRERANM

Row | Target | log2 fold change [1] | log2 fold change [2] | log2 fold change [3] | log2 fold change [4] | log2 fold change [5] | log2 fold change [6] | log2 fold change [7] | log2 fold change [8] | log2 fold change [9] | log2 fold change [10] | log2 fold change [11] | log2 fold change [12] | log2 fold change [13] | log2 fold change [14] | log2 fold change [15] | log2 fold change [16] | log2 fold change [17] | log2 fold change [18] | log2 fold change [19] | log2 fold change [20]
1 | SLC4A2 (UniProt P04920) | 0.003 | -0.029 | -0.174 | 0.066 | -0.006 | 0.028 | 0.064 | 0.008 | 0.085 | -0.067 | -0.088 | -0.041 | 0 | -0.002 | -0.016 | 0.051 | -0.081 | -0.003 | -0.023 | 0.128
2 | SLC25A38 (UniProt Q96DW6) | 0.076 | -0.027 | -0.117 | -0.035 | -0.015 | 0.046 | -0.002 | 0.026 | 0.016 | -0.057 | -0.013 | -0.01 | -0.029 | -0.069 | -0.049 | 0.039 | 0.013 | 0.447 (active) | -0.02 | 0.04
3 | SLC9A6 isoform 2 (UniProt Q92581) | 0.06 | 0.048 | -0.016 | -0.027 | 0.001 | -0.027 | -0.015 | -0.07 | 0.008 | 0.053 | -0.077 | -0.051 | -0.062 | -0.011 | -0.013 | 0.062 | -0.017 | 0.071 | 0.003 | 0.129
4 | TM9SF2 (UniProt Q99805) | 0.038 | -0.01 | -0.039 | -0.001 | 0.005 | 0.006 | 0.015 | -0.031 | 0.001 | -0.069 | -0.06 | -0.073 | 0.043 | -0.103 | -0.01 | -0.061 | 0.009 | 0.007 | 0.011 | 0.085
5 | SLIRP (UniProt Q9GZT3) | -0.068 | -0.141 | -0.143 | 0.019 | -0.045 | -0.005 | 0.148 | -0.185 | -0.094 | 0.096 | 0.088 | -0.429 (active) | -0.054 | 0.041 | -0.08 | -0.648 (active) | 0.041 | 0.023 | -0.042 | -0.15
6 | SRSF7 (UniProt Q16629) | -0.014 | 0.12 | 0.291 | 0.006 | -0.226 | 0.168 | 0.3 | -0.04 | 0.038 | 0.042 | -0.089 | 0.422 | -0.015 | 0.327 | -0.114 | -0.047 | 0.084 | 0.013 | 0.1 | -0.003
7 | TFB2M (UniProt Q9H5Q4) | -0.029 | -0.031 | -0.082 | -0.012 | 0.02 | -0.06 | -0.013 | -0.054 | -0.002 | -0.001 | -0.044 | -0.074 | -0.001 | -0.055 | 0.011 | 0.006 | 0.002 | 0.037 | -0.001 | -0.021
8 | SRSF11 (UniProt Q05519) | 0.062 | -0.059 | -0.209 | 0.015 | -0.243 | -0.174 | 0.005 | -0.089 | -0.016 | -0.045 | 0.084 | 0.093 | 0.012 | -0.021 | -0.079 | 0.017 | 0.023 | 0.018 | 0 | -0.164
9 | TBC1D23 (UniProt Q9NUY8) | -0.023 | -0.073 | -0.053 | 0.043 | -0.027 | -0.109 | -0.038 | -0.074 | 0.079 | -0.047 | 0.07 | -0.184 | -0.002 | 0.068 | 0.023 | -0.19 | -0.058 | 0.021 | -0.053 | -0.067
10 | SRSF10 (UniProt O75494) | -0.002 | 0.041 | 0.338 | -0.009 | -0.053 | 0.233 | 0.314 | 0.068 | 0.133 | 0.14 | -0.102 | 0.424 | -0.157 | 0.388 | -0.099 | -0.169 | -0.009 | -0.056 | 0.101 | -0.042
11 | SNX2 (UniProt O60749) | 0.006 | 0.002 | -0.089 | 0.004 | -0.114 | -0.068 | -0.004 | 0.024 | 0 | -0.029 | 0.011 | -0.156 | 0.037 | 0 | 0.013 | -0.101 | -0.105 | 0.029 | 0.001 | -0.104
12 | TIMM13 (UniProt Q9Y5L4) | 0.065 | -0.007 | -0.035 | -0.007 | 0.007 | -0.038 | -0.028 | 0.043 | 0.044 | 0 | 0.206 | -0.091 | 0.042 | -0.043 | -0.006 | -0.3 (active) | -0.002 | -0.01 | 0.027 | -0.056
13 | SPPL2B (UniProt Q8TCT7) | -0.009 | 0.074 | -0.02 | -0.031 | 0.026 | -0.014 | -0.036 | -0.06 | 0.029 | 0.069 | 0.025 | -0.223 | -0.016 | -0.01 | -0.113 | -0.05 | -0.061 | 0.084 | -0.002 | 0.292 (active)
14 | SRRM2 (UniProt Q9UQ35) | -0.026 | -0.048 | -0.412 (active) | 0.093 | -0.264 | -0.298 | 0.013 | -0.009 | -0.013 | 0.047 | 0.018 | 0.097 | 0.05 | 0.166 | -0.121 | -0.293 | 0.018 | 0.028 | 0.01 | 0.117
15 | TGFBI (UniProt Q15582) | 0.017 | 0.171 | 0.054 | -0.005 | -0.014 | -0.037 | -0.06 | -0.113 | 0.006 | 0.098 | 0.063 | -0.054 | -0.892 (active) | 0.084 | -0.012 | -0.003 | -0.029 | 0.15 | 0.018 | -0.083
16 | SRP68 (UniProt Q9UHB9) | -0.033 | -0.179 | 0.044 | 0.085 | -0.002 | -0.019 | 0.152 | 0.049 | 0.14 | -0.073 | 0.024 | 0.066 | 0.043 | -0.036 | -0.029 | 0.016 | 0.008 | -0.126 | -0.011 | -0.054
